Hits are enriched below; roughly 2.3% of the tested compounds scored in any of these assays.
M1 ag parental: M1 agonist counterscreen hit in parental CHO-K1 cells. 360,000 compounds, 0.48% hits. Fluo-8 calcium fluorescence; scaled to maximal ATP response, vehicle zero. activation, % at 3 µM; in the data active means activation above about 15%;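 further: untransfected CHO-K1 host cells lacking M1 receptor as counterscreen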
M1 antag: blocks human M1 muscarinic receptor | CHO-K1 hM1, Fluo-8 calcium fluorescence, ACh EC80 antagonist | inhibition, % at 3 µM | 360,000 compounds, 1.3% hits;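 active means percent inhibition above its own plate's cutoff, namely the mean of that plate's compound wells plus 3 SD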;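 further: peak over basal fluorescence ratio during 140 s after agonist addition; 0% = ACh EC80 plus DMSO and 100% = DMSO alone without agonist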
Target sequence (P11229 whole entry, looked up): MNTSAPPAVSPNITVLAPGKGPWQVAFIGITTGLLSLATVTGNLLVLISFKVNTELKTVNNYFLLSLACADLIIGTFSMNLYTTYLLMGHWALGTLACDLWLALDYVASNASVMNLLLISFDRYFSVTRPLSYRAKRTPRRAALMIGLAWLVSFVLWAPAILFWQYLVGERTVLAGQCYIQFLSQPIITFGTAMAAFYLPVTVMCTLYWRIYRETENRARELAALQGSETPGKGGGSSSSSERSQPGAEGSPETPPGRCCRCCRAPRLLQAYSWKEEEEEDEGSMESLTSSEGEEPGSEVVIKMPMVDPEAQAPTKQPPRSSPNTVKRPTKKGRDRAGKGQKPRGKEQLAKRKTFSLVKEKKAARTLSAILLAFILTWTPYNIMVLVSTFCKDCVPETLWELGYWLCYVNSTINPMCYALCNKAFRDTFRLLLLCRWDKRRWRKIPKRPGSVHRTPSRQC
M1 ag: activates human CHRM1 receptor | CHO-K1 hM1, Fluo-8 calcium fluorescence, agonist mode; 0% DMSO, 100% acetylcholine EC100 | P11229 | activation, % at 3 µM | 360,000 compounds, 0.33% hits;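 active means activation above the run's mean compound activation plus 3 SD, cut at about 16% in these data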;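 further: peak over basal fluorescence ratio within a 140 s kinetic read after compound addition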
CHRM1 PAM: potentiates human M1 receptor response to acetylcholine | CHO-K1 hM1, Fluo-8 calcium fluorescence, ACh EC20; 0% = ACh EC20, 100% = maximal ACh | activation, % at 3 µM | 360,000 compounds, 0.088% hits | AID 588819; in the data active means activation above about 19%, passing the limit was not always enough
CHO-K1 Ca antag: counter-screen for M1 antagonists: effect in parental CHO-K1 cells | ATP-induced calcium, Fluo-8 fluorescence | inhibition, % at 3 µM | 360,000 compounds, 0.6% hits;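 active means inhibition above a per-plate cutoff, the plate's mean sample inhibition plus 3 SD, cut at about 24% in these data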;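 further: 0% = DMSO plus EC80 ATP and 100% = DMSO alone without ATP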
CHO-K1 Ca PAM: counter-screen for M1 PAMs: effect in parental CHO-K1 cells; ATP EC20, Fluo-8 calcium fluorescence; 0% at ATP EC20, 100% at ATP max; activation, % at 3 µM; 360,000 compounds, 0.02% hits; AID 602247;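 active means activation above the run cutoff, the mean activation of all test compounds plus 3 SD, cut at about 40% in these data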;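 further: peak over basal fluorescence ratio in a 140 s read after ATP addition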
An asterisk follows results filed as active; . = no result shown.

SMILES	M1 ag parental	M1 antag	M1 ag	CHRM1 PAM	CHO-K1 Ca antag	CHO-K1 Ca PAM
C1CCN(C2CCN(c3nc4nonc4nc3N3CCSCC3)CC2)C1	0.2	26.9*	-10.1	-23.8	8.2	-5.4
COC(=O)C1=C(C)N(Cc2ccccc2)C(=NCc2ccccc2)N[C@H]1c1ccccc1	15.9*	16.1	-5.9	0.1	9.2	6.0
CCOC(=O)CN1c2ccccc2NC(=O)CC1C (centres undefined)	0.5	-14.2	-3.7	11.7	-29.1	42.6*
O=C(COc1ccc(-c2ccccc2)cc1)NNC(=O)NC1CCCCC1	0.8	33.1*	-13.9	-31.0	-3.6	-6.2
COc1ccc(N2CCN(C(=O)CN3c4cccc5cccc(c45)S3(=O)=O)CC2)cc1	2.2	-11.2	-1.9	7.0	-12.6	8.5
CNS(=O)(=O)c1cccc(C(=O)NCC(c2cccs2)N2CCOCC2)c1 (centres undefined)	2.7	-4.6	-4.4	2.9	-7.7	13.8
CCCCCOC(=O)C1=C(C)Nc2ncnn2C1c1cccs1 (centres undefined)	4.5	26.9*	-3.2	-9.4	21.1	2.5
COc1ccccc1NC(=O)CN1C(=O)CC(C)S(=O)(=O)c2ccccc21 (centres undefined)	0.9	-8.8	-0.1	3.4	3.3	1.3
N#CC1=C(N)OC2=C(C(=O)CCC2)C1c1ccc2c(c1)OCO2 (centres undefined)	0.2	3.7	-8.6	-3.0	1.9	13.2
CCC[C@@H](CN1CCC[C@H]1CN1C(N)=NC[C@H]1CC(C)C)N1C[C@@H]([C@H](C)CC)N(CCc2ccc(Cl)c(Cl)c2)C1=N	-0.2	38.4*	-11.1	-28.9	4.8	-10.3
O=C(CSc1ccc(Cl)cc1)NC1CCCC1	0.1	-8.2	-4.3	9.1	-10.2	21.5
CN(C)c1ccc(NC(=O)c2ccc(Cn3cc([N+](=O)[O-])cn3)cc2)cc1	5.6	5.3	-0.3	1.3	-18.3	11.0
O=C(/C(=C\c1ccccc1)c1nc2ccccc2[nH]1)c1ccc(Cl)cc1	1.0	1.3	-6.9	-14.9	-15.6	19.5
CSc1n[nH]c(=O)n1C1CCCCC1	17.7*	3.5	-6.3	-1.2	1.5	1.4
Cc1ccc(CC(CC(=O)O)C(=O)NCC23CC4CC(CC(C4)C2)C3)cc1 (centres undefined)	-0.2	3.2	-2.1	-5.4	4.1	-6.3
O=C(Nc1nc2c(F)cc(F)cc2s1)c1ccc([N+](=O)[O-])o1	0.7	-2.5	-1.2	-0.1	-7.9	17.4
CN1CCN(c2ccc(CNC(=O)c3ccco3)cc2)CC1	18.0*	-5.3	-5.2	3.8	5.9	6.4
Cc1ccc2cccc(NC(=S)NC(=O)c3ccn(C)n3)c2n1	1.1	-17.5	-8.2	-3.3	-13.3	-4.2
N#C/C(=C\c1ccc(N2CCCCC2)o1)C(N)=O	6.9	-6.7	-3.1	4.6	6.9	7.1
Cc1[nH]ncc1-c1ccccc1Cl	4.3	14.9	0.2	-2.8	-3.5	6.2
Cc1nc2scc(C)n2c(=O)c1S(=O)(=O)NCCc1ccc(Cl)cc1	-0.3	-5.4	-4.2	1.6	12.8	-4.0
O=C(c1cccc(S(=O)(=O)N2CCN(c3ccccc3)CC2)c1)N1CCN(c2ccccc2O)CC1	2.2	-13.3	0.3	4.7	-6.1	5.1
CC(=O)C1=C(C)OC(N)=C(C#N)C1c1cc2cc(C)c(C)cc2nc1Cl (centres undefined)	-0.4	0.8	-2.5	9.8	13.2	-6.2
CC(C=CC(O)=C1C(=O)CNC1=O)=C[C@@H](C)C1OC2(C)OC(C(=O)C3O[C@@]32C)C1C (some centres undefined)	0.4	.	.	.	-16.2	8.9
CCOC(=O)c1ccc(N2C(=O)CC(N3CCCC(C)C3)C2=O)cc1 (centres undefined)	1.4	-8.3	-3.1	1.9	-27.7	8.7
SMILES	M1 ag parental	M1 antag	M1 ag	CHRM1 PAM	CHO-K1 Ca antag	CHO-K1 Ca PAM
CCN(CC)c1ccc(C(=C2C=CC(=[N+](CC)CC)C=C2)c2ccccc2)cc1	38.5*	96.9*	25.7*	-33.7	75.3*	-27.4
O=C(O)c1ccc(NC(=S)NC(=O)c2cncc(Br)c2)cc1	-0.2	-13.6	-0.5	2.6	-5.5	4.4
O=C(c1cc2ccccc2o1)N1CCC(N2CCC(C(=O)N3CCCC3)CC2)CC1	-0.6	8.7	-13.7	-9.7	24.1*	-15.9
CCOC(=O)N1CCN(C(=O)c2ccc(S(=O)(=O)Nc3ccc(C)cc3)cc2)CC1	5.6	32.1*	-1.5	-13.5	-3.2	-1.9
Oc1ccc2ccccc2c1Br	0.5	0.6	-0.5	-9.7	24.4*	-9.1
OCC1(CCOc2ccccc2)CCN(CC2=Cc3cc(Cl)ccc3OC2)CC1	3.1	39.1*	3.2	-12.8	-1.4	9.5
O=C(NC(=O)N1CCN(C(c2ccccc2)c2ccccc2)CC1)c1ccccc1	0.9	66.4*	-4.8	-21.8	-11.0	12.4
COc1ccc(/C(C)=N/OCC(=O)Nc2nc3ccccc3s2)cc1OC	19.3*	12.0	-3.3	-9.1	1.9	12.7
COc1ccc(CN(CC(=O)NC(C)C)C(=O)CCC(=O)Nc2nccs2)cc1	1.0	-7.2	-2.6	3.2	-16.0	-0.3
CCCN=C1CC(C)(C)CC(=O)/C1=C(/O)CCC	17.7*	10.9	-5.9	-4.1	3.9	16.2
COc1ccc(C)c2sc(N3CCCC3)nc12	-0.5	2.3	-5.3	-3.5	-1.0	-0.7
CCCn1c(SCC(=O)N2N=C3/C(=C/c4ccc(OC)cc4)CCCC3C2c2ccc(OC)cc2)n[nH]c1=O (centres undefined)	24.5*	21.4	8.9	-0.5	10.3	15.9
Cc1ccc(S(=O)(=O)N2CCC(C(=O)OCC(=O)N(C)C3CCCCC3)CC2)cc1C	0.9	-7.1	-4.2	1.7	7.9	-19.2
CC(C)C[C@H](NC(=O)/C=C/[C@H]1O[C@@H](n2ccc(=O)[nH]c2=O)[C@H](O)[C@@H]1O)C(=O)O	0.0	-14.1	16.7*	7.2	15.7	-11.2
COc1ccc(C(=O)Nc2ccc(Cl)cc2F)cc1S(=O)(=O)N1CCCC1	1.8	-2.2	-3.4	8.0	-5.2	-15.5
Cc1ccc(OCCOC(=O)c2cccc(S(=O)(=O)N3CC(C)OC(C)C3)c2)cc1 (centres undefined)	1.4	0.0	-0.4	-0.5	-7.1	19.4
NNC(=O)c1[nH]c2ccc([N+](=O)[O-])cc2c1-c1ccccc1	2.5	-11.1	-7.5	4.4	-9.4	11.2
O=S(=O)(Nc1cccc(S(=O)(=O)N2CCCCC2)c1)c1ccccc1F	0.0	-16.8	1.8	12.1	1.4	-16.8
O=C(Nc1ccc(N2CCOCC2)cc1)Nc1ccc2nc(-c3ccco3)c(-c3ccco3)nc2c1	0.5	33.4*	-1.7	-15.2	-1.4	-14.1
COCCCNc1nc(N)c([N+](=O)[O-])c(Nc2ccccc2OC)n1	20.4*	-17.9	10.5	9.7	5.3	10.6
OC1(C#CCCN2CCCCC2)c2ccccc2-c2ccccc21	5.0	99.2*	-7.7	-27.3	-6.1	-2.4
O=C(CN1CCCC1)N1c2ccccc2Sc2ccc(Cl)cc21	1.2	99.1*	-9.7	-28.8	-13.2	19.2

Assay outcomes as filed in PubChem BioAssay.
